HCV inh: blocks hepatitis C virus; Huh7.5.1 HCVcc-Cre infection, luciferase reporter, 44 h; Potency, µM (doses to about 41.8 µM), for the others: at the top dose activity change, negative = inhibition, hits mostly inhibitors; 340,000 compounds, 3.4% hits; AID 651820; active = well fitted inhibition curve with a large enough effect; inconclusive = small, poorly fitted or top-dose-only effect, or another doubt; inactive = no such curve, though single readings can be large or run the other way; note: potency is the fitted concentration of half-maximal effect
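Infectious HCV cell culture screen: compound-treated cells (1,000/well, pre-plated 4 h) are infected with HCVcc-Cre at roughly 0.5 moi and grown 44 h. Infection is quantified by luciferase signal after 15 min substrate incubation at room temperature.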
Vaccinia mCherry: inhibitors of vaccinia virus infection (mCherry reporter signal) | Vaccinia virus mCherry reporter infection, fluorescence | Potency, µM (titrated, usually from 36.5 µM), inactives show top-dose activity change, negative = inhibition, usual class: inhibitors | 310,000 compounds, 0.63% hits | AID 720579; calls by dose curve; tested in A549 cells; note: potency is the fitted concentration of half-maximal effect; nearly all actives have a fitted effect of over 35% in size
HCMV inh: inhibitors of human cytomegalovirus; HFF cells, HCMV-luciferase reporter, 72 h; stronger effect = lower value; activity change, negative = inhibition, % at 57.5 µM; 410,000 compounds, 4.5% hits; in the data active = activity change below about -60%; inconclusive = no clear call, values can overlap the other calls; inactive = above about -39%
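Luciferase read-out from HCMV-luciferase-infected HFFs (MOI 1 PFU/cell) 72 h post infection at 37C; compounds added after 16 h cell attachment; activity normalized between buffer-only basal and Salinomycin (10uM) inhibitor controls.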
FMDV antiviral: antivirals against foot and mouth disease virus; Potency, µM (titrated, usually from 57.9 µM), for inactives: top-dose activity change, negative = inhibition, most hits filed as inhibitors; FMDV antiviral cell-based qHTS; 410,000 compounds, 1.2% hits; AID 1159524; calls by dose curve; tested in HEK293T cells; note: read-out not given here; potency is the fitted concentration of half-maximal effect; nearly all actives have a fitted effect of over 45% in size
VACV Venus inh: vaccinia inhibition (Venus reporter); Vaccinia virus Venus reporter expression, fluorescence; Potency, µM (titrated, usually from 36.5 µM), without a hit: at the highest dose activity change, negative = inhibition, hits mostly inhibitors; 330,000 compounds, 0.46% hits; AID 720580; calls by dose curve; tested in A549 cells; note: potency is the fitted concentration of half-maximal effect; nearly all actives have a fitted effect of over 30% in size
* hit, by the source's call; i = inactive; ? = inconclusive; · = no result given; ! = a repeat was not active; [ ] = another dose, or the depositor's remark. The list is not random: actives were taken first. Their share in the collection is about 7.3%. % is set by controls: 0 for no effect and ±100 for the full control effect.

SMILES	HCV inh	Vaccinia mCherry	HCMV inh	FMDV antiviral	VACV Venus inh
COC(=O)[C@@H]1[C@H]2SC(C)(C)[C@H](C(=O)OC)N2C(=O)N1Cc1cc2ccccc2n1S(=O)(=O)c1ccccc1	·	i	·	·	-17.8%
COc1ccc(/C=N/NC(N)=S)cc1OC(=O)c1cccc2ccccc12	?	?	40.3	-25.6%	?
CCN(CC)CCCNC(=O)c1cc2cc(Cl)ccc2nc1N	·	·	-25.8	·	·
CC(=O)Nc1ccc(NC(=O)Cc2sc(-c3cccnc3)nc2-c2ccc(C)cc2)cc1	-8.9%	i	-24.7	30.7%	-21.6%
COc1ccc(OC)c(C(=O)C(=O)c2cc(OC)ccc2OC)c1	?	-5.1%	-2.5	-27.5%	-4.6%
Cc1ccc(NC(=O)c2cccc(OCc3c(C)noc3C)c2)cc1S(=O)(=O)Nc1ccccc1Cl	?	-18.9%	-65.9*	31.9%	-28.9%
COc1cccc(CNC(=O)c2ccc(-n3c(C)cc4c3CCCC4)cc2)c1	·	i	-38.2	-9.5%	?
CC(C)Cn1nc(NC(=O)c2cccs2)c2cc3ccccc3nc21	8.91µM*	·	77.0	-12.1%	·
O=C(O)C1CC(Br)C(Br)CC1C(=O)O (stereo unspecified)	·	i	-2.6	-8.1%	-15.0%
CC(=O)Nc1cccc(NS(=O)(=O)c2c(C)noc2C)c1	21.4%	6.31µM*	-30.0	-8.7%	?
O=c1c2c(nc3c(-c4cccc5ccccc45)c[nH]n13)CCC2	-6.0%	-0.4%	-3.5	-14.1%	-19.6%
O=C(CSc1ncnc2sc3c(c12)CCCCC3)NCc1ccco1	11.2µM*	-29.2%	-8.8	4.6%	-22.1%
O=C(NCc1ccccc1)C1CCN(c2ncnc3c2nc2n3CCCCC2)CC1	·	i	-10.6	-8.4%	-6.6%
CCS(=O)(=O)NCCc1sc2nc(-c3ccc(OC)cc3)nn2c1C	·	?	?	-25.4%	?
C[C@]12CCC(=O)C[C@@H]1CC[C@@H]1[C@@H]2CC[C@]2(C)[C@@H](C(=O)COC(=O)CCC(=O)O)CC[C@@H]12	18.2%	-16.9%	-61.4*!	-15.1%	-22.4%
CC(C)OCc1cc(CN2CCN(c3cccc(C(F)(F)F)c3)CC2)c(O)c2ncccc12	·	3.98µM*	-98.4*	-25.0%	-27.1%[7.34 µM]
O=C(c1cc(COc2ccc3ncccc3c2)on1)N1CCC(O)CC1	8.91µM*	-29.8%	-82.4*	-26.8%	-19.7%
CCOc1ccccc1NC(=O)N1CCC(c2nc3ccc(C)cc3[nH]2)CC1	·	-24.0%	-0.5	-1.0%	-23.5%
COc1ccccc1CC(=O)Nc1ccc2c(c1)OC1(CCCC1)O2	12.6µM*	?	16.1	35.1%	-16.3%
Cc1cc(Cl)ccc1OCC(=O)Nc1c(Cl)ccc2nsnc12	·	-18.6%	?	?	-11.8%
O=S(=O)(c1ccc(Br)s1)N1CCN(c2ccnc3cc(Cl)ccc23)CC1	?	-8.4%	-71.9*	?	-12.6%
Cc1cc(C)n(-c2ccc(C(=O)Nc3cccc([N+](=O)[O-])c3)cc2)n1	11.2µM*	-17.7%	?	-29.0%	-6.2%
O=C(Cc1sc(-c2ccccc2Cl)nc1-c1ccccc1)Nc1ccccc1	-4.6%	·	-89.7*	?	1.4%
C=Cc1ccc(Cn2c(C(=O)O)c(CNCCc3ccccc3)c3ccc(C)cc32)cc1	·	-19.2%	-89.8*	-17.9%	?
Nc1c(Cl)cc(C=O)cc1Cl	·	-10.5%	·	·	-1.8%
SMILES	HCV inh	Vaccinia mCherry	HCMV inh	FMDV antiviral	VACV Venus inh
Cn1nnc2c(N3CCN(c4cccc(Cl)c4)CC3)ncnc21	·	-21.9%	3.2	0.0%	-15.4%
COc1ccc(CCNC(=O)c2ccc(CS(=O)(=O)c3ccc(C)cc3)o2)cc1OC	14.1µM*	i	-28.4	31.6µM*	-8.5%
Cc1c(C(=O)O)oc2ccc(S(=O)(=O)N3CC(C)CC(C)C3)cc12 (stereo unspecified)	10.5%	·	9.2	39.6%	-2.7%
COc1ccccc1-c1nnc(Sc2nc([N+](=O)[O-])nn2C)o1	10µM*	·	-74.8*	28.2µM*	·
Cc1ccc(OCc2cc(C(=O)N(C)Cc3cnc4ccccn34)no2)cc1C	11.2µM*	-3.8%[7.34 µM]	?	?	-10.0%[7.34 µM]
Oc1cccc(/C=N/n2c(C3CCCCC3)n[nH]c2=S)c1	2.24µM*	-20.2%	8.3	8.5%	-14.4%
